# Assay results as given in ChEMBL document CHEMBL1157539, “Thousands of chemical starting points for antimalarial lead identification” (Nature, 2010).
# Experiments:
# Type in all cases: functional
# [1] = test system: Plasmodium falciparum; assay: GSK_TCMDC: Inhibition of Plasmodium falciparum 3D7 in whole red blood cells, using parasite LDH activity as an index of growth. Test compounds present at 2uM
# [2] = test system: Plasmodium falciparum; assay: GSK_TCMDC: Inhibition of Plasmodium falciparum Dd2 in whole red blood cells, using parasite LDH activity as an index of growth. Test compounds present at 2uM
# [3] = test system: HepG2; assay: GSK_TCMDC: Percent inhibition of human HepG2 cell line. Test compounds present at 10uM.
Structure (SMILES),Inhibition [1] [%],Inhibition [2] [%],Inhibition [3] [%]
O=C(NCc1ccc(C(F)(F)F)cc1)c1cccc(-c2nnc(-c3cccc(-c4cncnc4)c3)o2)c1,96,79,13
CN(CC1CCC(NC(=O)/C=C/c2ccc(Cl)c(Cl)c2)CC1)C1CCC(c2c[nH]c3ccccc23)CC1 (stereo not given),99,53,53
Cl.O=c1cc(NCCCNCc2scc(I)c2I)[nH]c2ccccc12,100,73,0
COc1ccc(Nc2nccc(N3CCC(NC(=O)Nc4cccc(C(C)=O)c4)C3)n2)cc1 (stereo not given),98,79,29
CC(C)Cn1c(Sc2ccc(C#N)c([N+](=O)[O-])c2)nnc1-c1ccccc1Cl,93,46,18
